Structures are written as SMILES. A number with no mark means an inactive call. How the calls were made is not given here.

Chain of Pantothenate synthetase (Mycobacterium tuberculosis (strain ATCC 25618 / H37Rv)) (P9WIL5 whole entry, looked up): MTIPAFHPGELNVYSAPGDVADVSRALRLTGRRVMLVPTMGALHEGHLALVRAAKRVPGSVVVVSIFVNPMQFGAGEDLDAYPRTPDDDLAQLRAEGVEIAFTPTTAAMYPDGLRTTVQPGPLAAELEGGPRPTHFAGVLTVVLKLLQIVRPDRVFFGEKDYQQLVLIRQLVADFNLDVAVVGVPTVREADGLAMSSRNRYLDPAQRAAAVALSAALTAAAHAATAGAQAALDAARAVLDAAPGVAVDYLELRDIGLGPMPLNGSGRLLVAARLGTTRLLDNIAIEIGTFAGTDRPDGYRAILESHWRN

This test has as its target Pantothenate synthetase (Mycobacterium tuberculosis (strain ATCC 25618 / H37Rv)) (UniProt P9WIL5). Kind of test: Coupled enzyme confirmation of inhibitors against recombinant Mtb PanC (AID 375).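 Further: 0% = full reaction with vehicle and 100% = no enzyme background.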 Conditions: coupled enzyme assay; at 10 µM, active compounds read high.
For `Cc1csc(NC(=O)C2CCCO2)n1` (stereo not drawn), the inhibition is 0%.
In the case of `O=C(NCc1cccnc1)c1ccccn1`, the inhibition is 0%.
Take `O=C1CC(Cc2ccccc2)C(=O)N1CCc1ccc2c(c1)OCO2` (stereo not drawn): the inhibition is 3%.
Take `CC1(C)OC(=O)N(c2cccnc2)C1(C)O` (stereo not drawn): the inhibition was 3%.
Then `CC(C)CN(CC(C)C)C(=O)C12CCC(C)(C(=O)C1)C2(C)C` (stereo not drawn), with 3%; and `CCOC(=O)CNC(=O)Nc1ccccc1C(=O)OC`, with 6%.
Take `COc1cc2nc(N3CCN(C(=O)C4COc5ccccc5O4)CC3)nc(N)c2cc1OC` (stereo not drawn): the inhibition is 3%.
With `O=C1CC(c2ccco2)=Nc2ccccc2N1`, the inhibition was 6%.
In the case of `CCn1c(SC)nc2c(c1=O)SC(C)C2` (stereo not drawn), the inhibition was 0%.
As to `Cc1ccc(S(=O)(=O)N2CCCC2)cc1S(=O)(=O)N1CCCC1`, the inhibition was 0%.
For `CCOC(=O)CSc1nnc(-c2ccc(S(=O)(=O)N3CCOCC3)cc2)n1-c1ccccc1`, the inhibition was 3%.
Turning to `CCOC(=O)C1(CC)NC(c2cccc(F)c2)C2C(=O)N(CC)C(=O)C21` (stereo not drawn), the inhibition was 0%.
Take `Cc1cc(=O)n2[nH]c(-c3ccc(Cl)cc3)cc2n1`: the inhibition was 0%.
For the compound `CCOC(=O)c1cc(CC)sc1NC(=O)COC`, the inhibition was 7%.
Turning to `O=C(NC1CCS(=O)(=O)C1)c1c(NC(=O)C2COc3ccccc3O2)sc2c1CCCC2` (stereo not drawn), the inhibition is 0%.
The value for `Cc1nc2cc(NC(=O)N3CC4(C)CC3CC(C)(C)C4)ccc2n1C` (stereo not drawn) was 8%; that for `COc1cc2[nH]c3c(=O)n(CCN(C(C)C)C(C)C)cnc3c2cc1OC` was 10%; that for `CN(CC(=O)Nc1nccs1)S(=O)(=O)c1ccc(F)cc1` was 0%.

As usually defined, the inhibition is the share of the control response that was lost under treatment.

The values above are taken from PubChem BioAssay.
